# Results filed as inconclusive are left out. Where a call stands in place of a potency, no number is given. Calls of active or inactive are those of the source. The call rests on the fitted dose curve; in most records, active means well fitted curve in the direction sought with a large enough effect; inconclusive means small, poorly fitted or top-dose-only effect, or another doubt; inactive means no such curve, though single readings can be large; an effect the other way counts as inactive or inconclusive.
# Biological target: Aldehyde dehydrogenase, mitochondrial (Homo sapiens) (UniProt P05091)
# Test: qHTS for Inhibitors of the Aldehyde Dehydrogenase Family (ALDH2) Primary screen (AID 2061308); further: nearly all actives have a fitted effect of over 55% in size
# Details: ALDH2 enzyme inhibition qHTS, 1536-well; series mostly up to 56 µM
row,Structure (SMILES),Potency
1,Cc1ccc(S(=O)(=O)Nc2ccc(Cl)cc2C(=O)Nc2nc(-c3ccccc3)cs2)cc1,inactive
2,CN(C)c1ccc2nc(NC(=S)N3CCN(c4cccc(C(F)(F)F)c4)CC3)sc2c1,inactive
3,c1csc(CNc2ncnc3ccc(-c4ccc5c(c4)OCO5)cc23)c1,inactive
4,COc1ccc(CNc2ccc(-c3nc4ccccc4[nH]3)cc2)cc1OC,inactive
5,Cc1cc(-c2nnc3n2CCCCC3)c(C)n1-c1ccc(C(F)(F)F)cc1,inactive
6,COc1ccc(-c2nnc3n2N=C(c2ccc(OC)cc2OC)CS3)cc1,inactive
7,COc1ccc(C2=Nn3c(nnc3-c3ccccc3C(F)(F)F)SC2)cc1OC,inactive
8,CCCn1c(-c2ccc(F)cc2)nc2c(NCCN(CC)CC)nc(C)nc21,inactive
9,CCN(CC)CCCCn1c(-c2ccccc2)nc2c(N3CCOCC3)nc(C)nc21,inactive
10,O=C(Nc1cccnc1)c1cccs1,inactive
11,O=C1CCCC2=C1C(c1[nH]ncc1Cl)N=C(Nc1nc3cc(Br)ccc3o1)N2 (centres undefined),inactive
12,CCCCNc1nc(C)nc2c1nc(-c1ccccc1)n2CCCN(CC)CC,inactive
13,C=C1C(=O)O[C@H]2C1CCC(C)=C1C(=O)C=C(C)[C@@]12O (some centres undefined),inactive
14,N#Cc1nc(Nc2ccc(Br)cc2)nc(NC2CCCC2)n1,inactive
15,NC(=O)C1CCN(c2nc(-c3cccc4ccccc34)cs2)CC1,inactive
16,O=C(Nc1ccc(F)c(F)c1)Nc1nnc(-c2ccncc2)s1,inactive
17,CCOC(=O)c1nc(NCc2ccccc2)sc1C,inactive
18,Cc1ccc(OCCn2c(CCNC(=O)C3CCCC3)nc3ccccc32)cc1,inactive
19,Cc1cc(C)nc(NC(=S)N2CCN(c3ccccc3C#N)CC2)c1,inactive
20,O=C(OCC#CCSc1nnc(-c2cccc3ccccc23)o1)c1sccc1Cl,inactive
21,Cc1c(P(=S)(c2ccccc2)c2ccccc2)c2ccccc2n1C(=O)NCc1ccc(F)cc1,inactive
22,Cc1cc2c(s1)c1cnn(Cc3c(F)ccc(Cl)c3F)c(=O)c1n2C,inactive
23,CC(C)[C@@H](C)/C=C/[C@@H](C)[C@H]1CC[C@H]2C3=CC=C4C[C@@H](O)CC[C@]4(C)C3=CC[C@]12C,inactive
24,Cc1ccc(NS(=O)(=O)c2ccc3c(c2)CCC(=O)N3)cc1,inactive

# Biological target: Retinaldehyde dehydrogenase 3 (Homo sapiens) (UniProt P47895)
# Test: qHTS for Inhibitors of the Aldehyde Dehydrogenase Family (ALDH1A3) Primary screen (AID 2061315)
# Details: ALDH inhibition qHTS; series mostly up to 56 µM
row,Structure (SMILES),Potency
1,Cc1cc(C)n2ncc(C(=O)Nc3cccc(C(F)(F)F)c3)c2n1,inactive
2,CCOC(=O)c1nn(-c2ccccc2)c(=O)c2c(N)scc12,inactive
3,Cc1cccc(NC(=O)CN2CCC(c3ccccn3)CC2)c1,inactive
4,O=C1CCCC2=C1C(c1[nH]ncc1Cl)N=C(Nc1nc3cc(F)ccc3o1)N2 (centres undefined),inactive
5,C=Cc1ccc(C(=O)N2CCCC(CCC(=O)N3CCN(c4ccccn4)CC3)C2)cc1 (centres undefined),inactive
6,N#Cc1cnc(N[S+](=O)([O-])c2ccc(Nc3nc(-c4ccccc4)cs3)cc2)s1,inactive
7,COC(=O)C1CCN(C(=O)c2ccc3c(c2)ncn3-c2cccc(C)c2)CC1,inactive
8,CCC(C)/C=C(C)/C=C/C1=CC2=C(Cl)C(=O)C(C)(OC(C)=O)C(=O)C2(O)C(OC)O1 (centres undefined),inactive
9,O=S(=O)(c1ccc2c(c1)OCCO2)C1CCC(S(=O)(=O)c2c(F)cccc2F)CC1 (centres undefined),inactive
10,Oc1cccc2cc(CNc3ccccc3F)cnc12,inactive
11,c1nc(N2CCCCC2)c2cc(-c3ccc4c(c3)OCO4)ccc2n1,inactive
12,COc1cccc(C(=O)Nc2ccc(-c3nc4ccccc4[nH]3)cc2)c1,inactive
13,Cc1ccc(-c2ccc(=O)n(CC(=O)N(C)CCN(C)C)n2)cc1,inactive
14,Cc1cc(C)nc(NC(=S)N2CCN(c3ccc([N+](=O)[O-])c4cccnc34)CC2)c1,inactive
15,COc1ccc(CCc2nc3c(C)c(-c4c(C)noc4C)c(C)cc3n2CCN2CCOCC2)cc1,inactive
16,O=S(=O)(c1ccc(Cl)cc1)N1CCN(S(=O)(=O)c2ccc3c(c2)OCCO3)CC1,inactive
17,Cc1ccc(S(=O)(=O)Nc2ccc(Cl)cc2C(=O)Nc2nc(-c3ccccc3)cs2)cc1,inactive
18,CN(C)c1ccc2nc(NC(=S)N3CCN(c4cccc(C(F)(F)F)c4)CC3)sc2c1,inactive
19,c1csc(CNc2ncnc3ccc(-c4ccc5c(c4)OCO5)cc23)c1,inactive
20,COc1ccc(CNc2ccc(-c3nc4ccccc4[nH]3)cc2)cc1OC,inactive

row,Structure (SMILES),Potency
1,Cc1cc(-c2nnc3n2CCCCC3)c(C)n1-c1ccc(C(F)(F)F)cc1,inactive
2,COc1ccc(-c2nnc3n2N=C(c2ccc(OC)cc2OC)CS3)cc1,inactive
3,COc1ccc(C2=Nn3c(nnc3-c3ccccc3C(F)(F)F)SC2)cc1OC,inactive
4,CCCn1c(-c2ccc(F)cc2)nc2c(NCCN(CC)CC)nc(C)nc21,inactive
5,CCN(CC)CCCCn1c(-c2ccccc2)nc2c(N3CCOCC3)nc(C)nc21,inactive
6,O=C(Nc1cccnc1)c1cccs1,inactive
7,O=C1CCCC2=C1C(c1[nH]ncc1Cl)N=C(Nc1nc3cc(Br)ccc3o1)N2 (centres undefined),inactive
8,CCCCNc1nc(C)nc2c1nc(-c1ccccc1)n2CCCN(CC)CC,inactive
9,C=C1C(=O)O[C@H]2C1CCC(C)=C1C(=O)C=C(C)[C@@]12O (some centres undefined),inactive
10,N#Cc1nc(Nc2ccc(Br)cc2)nc(NC2CCCC2)n1,inactive
11,NC(=O)C1CCN(c2nc(-c3cccc4ccccc34)cs2)CC1,inactive
12,O=C(Nc1ccc(F)c(F)c1)Nc1nnc(-c2ccncc2)s1,inactive
13,CCOC(=O)c1nc(NCc2ccccc2)sc1C,inactive
14,Cc1ccc(OCCn2c(CCNC(=O)C3CCCC3)nc3ccccc32)cc1,inactive
15,Cc1cc(C)nc(NC(=S)N2CCN(c3ccccc3C#N)CC2)c1,inactive
16,O=C(OCC#CCSc1nnc(-c2cccc3ccccc23)o1)c1sccc1Cl,inactive
17,Cc1c(P(=S)(c2ccccc2)c2ccccc2)c2ccccc2n1C(=O)NCc1ccc(F)cc1,inactive
18,Cc1cc2c(s1)c1cnn(Cc3c(F)ccc(Cl)c3F)c(=O)c1n2C,inactive
19,CC(C)[C@@H](C)/C=C/[C@@H](C)[C@H]1CC[C@H]2C3=CC=C4C[C@@H](O)CC[C@]4(C)C3=CC[C@]12C,inactive
20,Cc1ccc(NS(=O)(=O)c2ccc3c(c2)CCC(=O)N3)cc1,inactive
